Records with an inconclusive call do not appear. Active and inactive are the calls of the source. Calls follow the shape of the dose curve; as a rule, active = well fitted cell-killing curve with a large enough effect; inconclusive = small, poorly fitted or top-dose-only effect, or effect the other way; inactive = no such curve, though single readings can be large or run the other way. Starred links: 1 amine or outer side, 2 acyl side, 3 side chain; linkers in the order of their positions; H or OH if unused. Positions of bridges follow the written chain, without caps; N, C: chain ends. Non-standard residues stand in square brackets, D forms with d. Residues, ends and D or L forms follow the SMILES beside them. Chains are numbered I, II in the order given. Actinocin(9to1) = Cc1c2oc3c(C)ccc(C(=O)[*:1])c3nc-2c(C(=O)[*:2])c(N)c1=O; NMeV = CN[CH](C(=O)O)C(C)C; Sar = CNCC(=O)O
Experiment: Quantitative High-Throughput drug screen in 47 multiple myeloma cell lines against the NCATS MIPE library collection: PE2_PLB cell viability assay (AID 1919869); also: nearly all actives have a fitted effect of over 35% in size
Details: PE2_PLB myeloma cells viability, ATP luminescence, 48 h; series mostly up to 45.8 µM
Procedure, shortened: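 ATP-based CellTiter-Glo luminescence after 48 h drug exposure (37 °C, 5% CO2) of 500 myeloma cells per well. DMSO-only wells set 100% viability, media-only wells 0%; MIPE 4.0 library added by pin tool.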
Potency is read from the fitted curve at half-maximal effect.

Question: Which Potency does the source give for CCc1ccc(C(=O)Nc2cc(CN3CCN(C)CC3)cc(C(F)(F)F)c2)cc1C#Cc1cnc2ccnn2c1 here?
Answer: The Potency was 4690 nM (active).

Question: For C=CC[C@@H]1C=C(C)C[C@H](C)C[C@H](OC)[C@H]2O[C@@](O)(C(=O)C(=O)N3CCCC[C@H]3C(=O)O[C@H](C(C)=C[C@@H]3CC[C@H](O)[C@H](OC)C3)[C@@H](C)[C@@H](O)CC1=O)[C@@H](C)C[C@@H]2OC, which Potency is on record?
Answer: The Potency was 2640 nM (active).

Question: For CO[C@@H]1[C@@H](O)[C@H](O)[C@@H](n2c3c(Cl)cccc3c3c4c(c5c6cccc(Cl)c6[nH]c5c32)C(=O)NC4=O)O[C@@H]1CO, which Potency is on record?
Answer: The Potency was 1050 nM (active).

Question: With Cc1cc(O)c2c(c1)C(=O)c1cccc(O)c1C2=O as the compound, how does the Potency read?
Answer: Its Potency is “inactive”.

Question: Which Potency does the source give for C[C@H](NC(=O)C(C#N)=Cc1cccc(Br)n1)c1ccccc1 here?
Answer: The Potency was 2640 nM (active).

Question: For Cn1cnc(=N)c2[nH]cnc21, which Potency is on record?
Answer: Its Potency is 332 nM (active).

Question: For CC(C)N1[N]C(=C2C=c3cc(O)ccc3=N2)c2c(N)ncnc21, which Potency is on record?
Answer: The Potency was 148 nM (active).

Question: Which Potency does the source give for COc1cccc2c1C(=O)c1c(O)c3c(c(O)c1C2=O)C[C@@](O)(C(=O)CO)C[C@@H]3O[C@H]1C[C@H](N)[C@@H](O)[C@H](C)O1 here?
Answer: Its Potency is 148 nM (active).

Question: With COc1cc(C=CC(=O)CC(=O)C=Cc2ccc(O)c(OC)c2)ccc1O as the compound, how does the Potency read?
Answer: Its Potency is 4810 nM (active).

Question: With CCC[C@H]1C[C@H](C(=O)N[C@@H]([C@@H]2O[C@@H](SC)[C@@H](O)[C@@H](O)[C@@H]2O)[C@H](C)Cl)N(C)C1 as the compound, how does the Potency read?
Answer: The Potency was “inactive”.

Question: With OCc1ccccc1O[C@@H]1O[C@H](CO)[C@H](O)[C@H](O)[C@H]1O as the compound, how does the Potency read?
Answer: Its Potency is “inactive”.

Question: Which Potency does the source give for Cn1cc(C2=C(c3c4n(c5ccccc35)CCC(CN)C4)C(=O)NC2=O)c2ccccc21 (stereo not drawn) here?
Answer: Its Potency is 7430 nM (active).

Question: With O=C(Nc1cccc(Nc2ncc(Br)c(NCCc3cnc[nH]3)n2)c1)N1CCCC1 as the compound, how does the Potency read?
Answer: The Potency was 2960 nM (active).

Question: Which Potency does the source give for C=CCNc1c(O)cc2c(O)c1C[C@@H](C)C[C@H](OC)[C@@H](O)[C@@H](C)C=C(C)[C@H](OC(N)=O)[C@@H](OC)C=CC=C(C)C(=O)N2 here?
Answer: Its Potency is 1480 nM (active).

Question: Which Potency does the source give for C[C@@H]1CC[C@@]2(OC1)OC1CC3C4CC=C5CC(O)CCC5(C)C4CCC3(C)C1[C@@H]2C (stereo partly drawn) here?
Answer: The Potency was “inactive”.

Question: For CCS(=O)(=O)Nc1ccc2[nH]c(O)c(C(=Nc3ccc(CN4CCCCC4)cc3)c3ccccc3)c2c1, which Potency is on record?
Answer: Its Potency is 469 nM (active).

Question: For CCN(CC)CCNC(=O)c1c(C)[nH]c(C=C2C(=O)Nc3ccc(F)cc32)c1C, which Potency is on record?
Answer: Its Potency is 2150 nM (active).

Question: Which Potency does the source give for O=C1NC(=O)[C@@H](c2cn3c4c(cccc24)CCC3)[C@H]1c1c[nH]c2ccccc12 here?
Answer: Its Potency is 1870 nM (active).

Question: With COC1=C2C[C@@H](C)C[C@H](OC)[C@@H](O)[C@@H](C)C=C(C)[C@H](OC(N)=O)[C@@H](OC)C=CC=C(C)C(=O)NC(=CC1=O)C2=O as the compound, how does the Potency read?
Answer: Its Potency is 296 nM (active).

Question: With NC(=NCCCCCCN=C(N)N=C(N)Nc1ccc(Cl)cc1)N=C(N)Nc1ccc(Cl)cc1 as the compound, how does the Potency read?
Answer: Its Potency is 6620 nM (active).

Question: For Nc1nc(N)c2nc(-c3cccc(O)c3)c(-c3cccc(O)c3)nc2n1, which Potency is on record?
Answer: Its Potency is 2960 nM (active).

Question: For CC(C)C[C@H](NC(=O)[C@@H](NC(=O)c1cccc(-c2ccccc2)n1)[C@@H](C)O)B(O)O, which Potency is on record?
Answer: Its Potency is 11.8 nM (active).

Question: Which Potency does the source give for O=C1CSC(=O)N1C(CCc1ccncc1)COc1ccc(-c2cccc([N+](=O)[O-])c2)cc1 (stereo not drawn) here?
Answer: The Potency was 16600 nM (active).

Question: With C#C[C@]1(O)CC[C@@H]2[C@@H]3CCC4=CC(=O)CC[C@@H]4[C@H]3CC[C@@]21CC as the compound, how does the Potency read?
Answer: The Potency was “inactive”.

Question: With CC(=O)O[C@@]12CO[C@H]1C[C@H](O)[C@@]1(C)C(=O)[C@H](O)C3=C(C)[C@@H](OC(=O)C(O)[C@@H](NC(=O)OC(C)(C)C)c4ccccc4)C[C@@](O)([C@@H](OC(=O)c4ccccc4)[C@@H]21)C3(C)C (stereo partly drawn) as the compound, how does the Potency read?
Answer: Its Potency is “inactive”.

Question: Which Potency does the source give for C[C@H](NCc1ccc(OCc2cccc(F)c2)cc1)C(N)=O here?
Answer: Its Potency is 2090 nM (active).

Question: With C[C@@]12C(=O)OC(=O)[C@@]1(C)C1CCC2O1 as the compound, how does the Potency read?
Answer: The Potency was 2640 nM (active).

Question: Which Potency does the source give for Cc1c2oc3c(C)ccc(C(=O)NC4C(=O)NC(C(C)C)C(=O)N5CCCC5C(=O)N(C)CC(=O)N(C)C(C(C)C)C(=O)OC4C)c3nc-2c(C(=O)NC2C(=O)NC(C(C)C)C(=O)N3CCCC3C(=O)N(C)CC(=O)N(C)C(C(C)C)C(=O)OC2C)c(N)c1=O (stereo not drawn) (I: TVP[Sar][NMeV] / II: TVP[Sar][NMeV]; ester I:1-I:C, II:1-II:C; linker I:N-II:N via Actinocin(9to1); configuration not given here) here?
Answer: The Potency was “inactive”.

From PubChem BioAssay (NCATS)
